Results filed as inconclusive are left out. The source made the active and inactive calls. The call rests on the fitted dose curve; in most records, active means well fitted inhibition curve with a large enough effect; inconclusive means small, poorly fitted or top-dose-only effect; inactive means flat fitted curve, though single readings scatter.

This note sets out measurements from PubChem BioAssay (NCATS).

Assay in all cases: qHTS profiling for inhibitors of Plasmodium falciparum proliferation (AID 504749); further: nearly all actives have a fitted effect of over 60% in size
Common to all, as to settings: P. falciparum in erythrocytes, SYBR Green DNA, 72 h; series mostly up to 28.7 µM

For one assay, the system named is DIV17. The method in brief: (§1)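 SYBR Green fluorescence of parasite DNA, read after lysis and overnight dark incubation, measured growth over 72 h in erythrocyte culture at 0.3% parasitemia and 2.5% hematocrit. Data normalised to DMSO and 0.29 uM artemisinin, with plate-drift correction.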
In the next assay the test system is DIV30. The essentials:
as §1

For another assay, the system named is Dd2. The essentials: as §1
The test system of another assay is ECU. The method in brief:
as §1

The subject of another assay is FAB9. The essentials: as §1
Another assay concerns HB3. The essentials:
as §1

For a further assay, the system named is JCK. The method in brief:
as §1

A further assay has as its system ICS. The method in brief: as §1
The test system of the next assay is GB4. The essentials:
as §1
Potency means the concentration at half of the fitted maximal effect.

For `C#C[C@]1(O)CC[C@H]2[C@@H]3CCc4cc(OC5CCCC5)ccc4[C@H]3CC[C@@]21C`, the Potency entry in the assay with DIV17, in the assay on DIV30, in the assay on Dd2, with ECU, in the assay on FAB9 and in the assay with HB3 was “inactive” throughout. Besides, in the assay on JCK, the Potency result is “inactive”.

Regarding `NC(=O)C(=O)N/N=C/c1ccc([N+](=O)[O-])o1`, the Potency entry in the assay on Dd2, in the assay with ECU, with FAB9, in the assay on HB3, with ICS and in the assay on JCK was “inactive” in each case.

As for `O=C1OCCN1/N=C/c1ccc([N+](=O)[O-])o1`, the Potency with Dd2 is 11.2 µM (active); with ICS, 7.94 µM (active).

On to `CCN1CCC[C@H]1CNC(=O)c1c(OC)ccc(Br)c1OC`, for which the Potency result in the assay on DIV30, in the assay with ECU, in the assay with FAB9, with HB3, with ICS and in the assay on JCK was “inactive” each time. Moreover, in the assay with Dd2, the Potency was 12.6 µM (active).

As to `Cc1cccc(C)c1NC(=O)CN1CCN(CCCC(c2ccc(F)cc2)c2ccc(F)cc2)CC1`, the Potency entry in the assay with FAB9 and with JCK was “inactive” in each case. Moreover, in the assay on ICS, the Potency is 3.55 µM (active).

On to `Oc1ccc(Cl)cc1Sc1cc(Cl)ccc1O`, for which the Potency result with Dd2, in the assay on FAB9, in the assay with HB3 and in the assay with JCK was “inactive” each time. For the same molecule, in the assay on ICS, the Potency was 8.91 µM (active).

Turning to `C[C@@H](CN(C)C)CN1c2ccccc2Sc2ccccc21`, the Potency entry in the assay with ECU, in the assay with FAB9, with HB3 and in the assay on JCK was “inactive” in each case.

On to `O=C1[C@H]2CCCC[C@H]2C(=O)N1CCCCN1CCN(c2nsc3ccccc23)CC1`, for which the Potency result with DIV30, in the assay on Dd2, with ECU, in the assay on FAB9 and in the assay on JCK was “inactive” throughout.

For the molecule `CCN(CC)CCNC(=O)COc1ccc(Cl)cc1`, the Potency result with DIV30, with FAB9, in the assay on HB3 and with JCK was “inactive” throughout. Moreover, the Potency in the assay with Dd2 and in the assay with ICS was 12.6 µM (active) throughout.

For `Oc1c(I)cc(Cl)c2cccnc12`, the Potency entry in the assay with DIV17, in the assay with DIV30, with Dd2, in the assay on ECU, in the assay on FAB9 and in the assay with HB3 was “inactive” in each case. In addition, the Potency result in the assay with JCK is “inactive”.

With `CO/N=C1\CN(c2nc3c(cc2F)c(=O)c(C(=O)O)cn3C2CC2)CC1CN` (stereo not given), the Potency in the assay with Dd2 is 10 µM (active); in the assay with GB4 it was 9.53 µM (active); in the assay with HB3 it was 11.2 µM (active); in the assay on ICS, 5.62 µM (active).

Consider `CN1CCC[C@@H]1c1cccnc1`, for which the Potency result in the assay on DIV17, with DIV30, in the assay on Dd2, in the assay with ECU, in the assay on FAB9 and in the assay on GB4 was “inactive” each time. Besides, the Potency result in the assay on HB3, in the assay on ICS and with JCK was “inactive” throughout.

In the case of `CC(Cc1cccc(C(F)(F)F)c1)NCCOC(=O)c1ccccc1` (stereo not given), the Potency result in the assay on DIV30, in the assay on ECU, in the assay with FAB9, with HB3, in the assay with ICS and in the assay with JCK was “inactive” in each case.

Turning to `O=c1c(-c2ccccc2)c1-c1ccccc1`, the Potency was 10.7 µM (active) with DIV17; 10 µM (active) with Dd2; 10.7 µM (active) in the assay with GB4; 11.2 µM (active) in the assay on HB3; 4.47 µM (active) in the assay on ICS.

As to `O=S1(=O)c2cccc3cccc(c23)N1CCCN1CCN(c2ccc(F)cc2)CC1`, the Potency entry in the assay with DIV30, with Dd2, in the assay on ECU, in the assay with FAB9, in the assay on GB4 and with HB3 was “inactive” in each case. Moreover, the Potency result in the assay on JCK is “inactive”.

Consider `CCCCC1=NC2(CCCC2)C(=O)N1Cc1ccc(-c2ccccc2-c2nn[nH]n2)cc1`, for which the Potency entry in the assay with DIV17, with DIV30, in the assay with Dd2, in the assay on ECU, in the assay with FAB9 and in the assay with HB3 was “inactive” in each case. Besides, in the assay on JCK, the Potency result is “inactive”.

Take `Cc1ccc(O)c2ncccc12`: the Potency result in the assay with DIV30, in the assay on FAB9, in the assay with HB3 and in the assay with JCK was “inactive” each time.

Take `Oc1ccc(O)cc1`: the Potency entry in the assay on DIV17, in the assay with FAB9 and in the assay with JCK was “inactive” in each case. In addition, the Potency with ICS was 11.2 µM (active).

As for `CCN(CCCc1ccccc1)CCCc1ccccc1`, the Potency with Dd2 was 3.16 µM (active). Moreover, the Potency result in the assay on ECU, in the assay with FAB9, in the assay on HB3 and in the assay on JCK was “inactive” each time.

`CCCCCCCCCCCCCCNCCO`: the Potency result in the assay with DIV30, in the assay on FAB9 and in the assay on JCK was “inactive” each time. The results for the Potency with Dd2, with HB3 and in the assay with ICS were 10 µM (active), 10 µM (active) and 6.31 µM (active), respectively.

`C=C(CC)C(=O)c1ccc(OCC(=O)O)c(Cl)c1Cl`: the Potency is 11.2 µM (active) in the assay on Dd2 and 10 µM (active) in the assay on ICS.

`CCCCOc1cc(C(=O)NCCN(CC)CC)c2ccccc2n1`: the Potency entry in the assay on DIV17, with DIV30, in the assay on Dd2, in the assay with ECU, in the assay on FAB9 and with HB3 was “inactive” each time. In addition, the Potency result in the assay with JCK was “inactive”.

Take `CC/C(=C(/CC)c1ccc(O)cc1)c1ccc(O)cc1`: the Potency result in the assay with DIV17, in the assay with DIV30, in the assay with Dd2, in the assay with ECU, in the assay on FAB9 and in the assay with HB3 was “inactive” in each case. For the same molecule, in the assay on JCK, the Potency result is “inactive”.

As to `O=C(CCN1CCC(c2ccccc2)C1)c1ccc2c(c1)OCCO2` (stereo not given), the Potency entry in the assay with DIV30, with Dd2, with ECU, with FAB9, in the assay with HB3 and in the assay on ICS was “inactive” each time. The Potency entry with JCK was “inactive”.

`CC(=O)c1ccc2c(c1)N(CCCN1CCC(CCO)CC1)c1ccccc1S2`: the Potency entry with DIV30, in the assay on ECU, in the assay on FAB9, in the assay with HB3 and in the assay with JCK was “inactive” each time.

With `CN(C(=O)CN(CCO)CC(=O)N(C)C(C)(C)Cc1ccccc1)C(C)(C)Cc1ccccc1`, the Potency entry in the assay with DIV30, in the assay on Dd2, with ECU, in the assay with FAB9, in the assay on HB3 and with JCK was “inactive” each time.

For `CC(C)=CCC1C(=O)N(c2ccccc2)N(c2ccccc2)C1=O`, the Potency entry in the assay with FAB9 and in the assay on JCK was “inactive” each time.

Turning to `CC(O)(P(=O)(O)O)P(=O)(O)O`, the Potency entry in the assay on DIV30, in the assay with Dd2, with ECU, in the assay with FAB9, with HB3 and in the assay on ICS was “inactive” throughout. Besides, in the assay on JCK, the Potency result was “inactive”.

On to `CN1CCN(C(c2ccccc2)c2ccccc2)CC1`, for which the Potency entry in the assay with DIV30, in the assay with ECU, in the assay on FAB9, in the assay with HB3, in the assay with ICS and in the assay with JCK was “inactive” each time.

With `C[C@@H]1C(=O)NC2=Nc3cccc(Cl)c3CN21`, the Potency entry with DIV17, in the assay with DIV30, in the assay on Dd2, with ECU, in the assay on FAB9 and in the assay on HB3 was “inactive” in each case. For the same molecule, the Potency entry with JCK was “inactive”.
